In ChEMBL document CHEMBL1961873, “Compounds: GSK PKIS; Assays: Nanosyn kinase panel” (2012):
Where “and” joins values, the source holds several entries; their conditions need not be identical. Equal values may be shown once.

Columns and labels:
[1] = target: T1, Serine/threonine-protein kinase Nek9 (Homo sapiens) (UniProt Q8TD19); conditions: at 1 µM;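 further: each value is a mean percent inhibition of NEK9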
T1 sequence (whole entry): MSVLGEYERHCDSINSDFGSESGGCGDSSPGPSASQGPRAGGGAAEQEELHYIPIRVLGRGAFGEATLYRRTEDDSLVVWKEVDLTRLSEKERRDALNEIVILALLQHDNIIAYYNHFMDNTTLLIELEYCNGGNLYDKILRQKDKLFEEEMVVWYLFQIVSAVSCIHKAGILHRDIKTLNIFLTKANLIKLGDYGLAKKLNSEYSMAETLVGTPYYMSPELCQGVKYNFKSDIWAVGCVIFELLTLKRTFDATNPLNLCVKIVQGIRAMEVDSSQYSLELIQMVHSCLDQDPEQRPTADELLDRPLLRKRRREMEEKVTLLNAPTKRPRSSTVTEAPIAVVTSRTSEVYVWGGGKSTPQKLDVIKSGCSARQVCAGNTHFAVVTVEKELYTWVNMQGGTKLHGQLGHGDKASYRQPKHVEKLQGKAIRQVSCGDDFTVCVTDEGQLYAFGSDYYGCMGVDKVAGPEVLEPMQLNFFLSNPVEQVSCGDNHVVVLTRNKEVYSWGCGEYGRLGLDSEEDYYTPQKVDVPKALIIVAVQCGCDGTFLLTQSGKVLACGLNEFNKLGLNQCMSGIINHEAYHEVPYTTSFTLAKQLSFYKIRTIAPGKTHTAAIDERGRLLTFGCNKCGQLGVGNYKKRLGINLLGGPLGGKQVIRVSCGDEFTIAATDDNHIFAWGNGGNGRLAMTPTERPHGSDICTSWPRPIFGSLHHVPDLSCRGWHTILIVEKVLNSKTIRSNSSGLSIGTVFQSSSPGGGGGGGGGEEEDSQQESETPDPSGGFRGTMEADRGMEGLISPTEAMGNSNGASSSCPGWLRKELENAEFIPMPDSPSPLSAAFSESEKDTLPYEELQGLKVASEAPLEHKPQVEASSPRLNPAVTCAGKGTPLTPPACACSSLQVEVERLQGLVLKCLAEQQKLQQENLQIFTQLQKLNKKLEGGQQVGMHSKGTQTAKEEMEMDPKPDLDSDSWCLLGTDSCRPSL

[2] = target: Serine/threonine-protein kinase PLK1 (Homo sapiens) (UniProt P53350); conditions: at 0.1 µM
Sequence of Serine/threonine-protein kinase PLK1 (Homo sapiens) (P53350 whole entry): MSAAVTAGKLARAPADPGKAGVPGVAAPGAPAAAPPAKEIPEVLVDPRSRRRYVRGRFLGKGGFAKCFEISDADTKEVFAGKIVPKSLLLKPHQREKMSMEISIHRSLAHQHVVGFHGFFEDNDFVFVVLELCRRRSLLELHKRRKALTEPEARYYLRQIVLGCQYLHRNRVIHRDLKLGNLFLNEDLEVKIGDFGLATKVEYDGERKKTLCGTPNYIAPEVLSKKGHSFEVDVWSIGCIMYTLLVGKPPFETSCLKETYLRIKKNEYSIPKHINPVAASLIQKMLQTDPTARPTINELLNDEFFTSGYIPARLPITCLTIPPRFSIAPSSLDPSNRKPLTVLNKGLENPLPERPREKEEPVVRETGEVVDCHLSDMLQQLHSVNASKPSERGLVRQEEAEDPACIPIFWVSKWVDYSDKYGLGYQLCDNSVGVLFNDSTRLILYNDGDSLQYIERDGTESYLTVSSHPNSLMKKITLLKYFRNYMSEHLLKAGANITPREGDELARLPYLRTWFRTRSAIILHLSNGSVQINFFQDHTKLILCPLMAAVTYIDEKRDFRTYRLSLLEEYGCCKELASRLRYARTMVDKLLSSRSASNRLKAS

[3] = target: Serine/threonine-protein kinase PLK1 (Homo sapiens) (UniProt P53350); conditions: at 1 µM
[4] = target: T2, Dual specificity protein kinase TTK (Homo sapiens) (UniProt P33981); conditions: at 0.1 µM
T2 sequence (whole entry): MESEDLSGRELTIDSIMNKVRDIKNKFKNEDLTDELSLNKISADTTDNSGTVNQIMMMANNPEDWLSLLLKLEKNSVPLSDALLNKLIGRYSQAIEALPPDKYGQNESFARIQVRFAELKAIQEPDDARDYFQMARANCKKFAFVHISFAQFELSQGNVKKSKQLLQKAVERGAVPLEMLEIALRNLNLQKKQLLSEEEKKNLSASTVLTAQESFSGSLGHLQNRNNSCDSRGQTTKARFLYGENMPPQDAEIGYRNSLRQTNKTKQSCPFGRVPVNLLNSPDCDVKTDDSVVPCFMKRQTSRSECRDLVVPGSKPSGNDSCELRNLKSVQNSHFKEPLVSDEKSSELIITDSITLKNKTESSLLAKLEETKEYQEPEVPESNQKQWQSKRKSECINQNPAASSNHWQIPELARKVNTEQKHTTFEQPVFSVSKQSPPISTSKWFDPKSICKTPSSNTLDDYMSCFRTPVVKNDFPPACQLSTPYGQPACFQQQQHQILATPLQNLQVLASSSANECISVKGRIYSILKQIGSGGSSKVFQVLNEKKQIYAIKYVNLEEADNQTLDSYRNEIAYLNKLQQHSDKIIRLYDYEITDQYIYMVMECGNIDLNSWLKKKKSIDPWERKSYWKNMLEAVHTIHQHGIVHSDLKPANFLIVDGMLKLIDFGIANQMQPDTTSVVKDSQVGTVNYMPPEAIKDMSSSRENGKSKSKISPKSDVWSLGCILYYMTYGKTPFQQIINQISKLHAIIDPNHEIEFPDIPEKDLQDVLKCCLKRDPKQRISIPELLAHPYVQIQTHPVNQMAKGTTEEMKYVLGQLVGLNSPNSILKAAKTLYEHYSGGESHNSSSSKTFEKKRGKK

[5] = test system: T3, Receptor-type tyrosine-protein kinase FLT3 (Homo sapiens), P36888 [D835Y]; conditions: at 1 µM
T3 sequence (whole entry): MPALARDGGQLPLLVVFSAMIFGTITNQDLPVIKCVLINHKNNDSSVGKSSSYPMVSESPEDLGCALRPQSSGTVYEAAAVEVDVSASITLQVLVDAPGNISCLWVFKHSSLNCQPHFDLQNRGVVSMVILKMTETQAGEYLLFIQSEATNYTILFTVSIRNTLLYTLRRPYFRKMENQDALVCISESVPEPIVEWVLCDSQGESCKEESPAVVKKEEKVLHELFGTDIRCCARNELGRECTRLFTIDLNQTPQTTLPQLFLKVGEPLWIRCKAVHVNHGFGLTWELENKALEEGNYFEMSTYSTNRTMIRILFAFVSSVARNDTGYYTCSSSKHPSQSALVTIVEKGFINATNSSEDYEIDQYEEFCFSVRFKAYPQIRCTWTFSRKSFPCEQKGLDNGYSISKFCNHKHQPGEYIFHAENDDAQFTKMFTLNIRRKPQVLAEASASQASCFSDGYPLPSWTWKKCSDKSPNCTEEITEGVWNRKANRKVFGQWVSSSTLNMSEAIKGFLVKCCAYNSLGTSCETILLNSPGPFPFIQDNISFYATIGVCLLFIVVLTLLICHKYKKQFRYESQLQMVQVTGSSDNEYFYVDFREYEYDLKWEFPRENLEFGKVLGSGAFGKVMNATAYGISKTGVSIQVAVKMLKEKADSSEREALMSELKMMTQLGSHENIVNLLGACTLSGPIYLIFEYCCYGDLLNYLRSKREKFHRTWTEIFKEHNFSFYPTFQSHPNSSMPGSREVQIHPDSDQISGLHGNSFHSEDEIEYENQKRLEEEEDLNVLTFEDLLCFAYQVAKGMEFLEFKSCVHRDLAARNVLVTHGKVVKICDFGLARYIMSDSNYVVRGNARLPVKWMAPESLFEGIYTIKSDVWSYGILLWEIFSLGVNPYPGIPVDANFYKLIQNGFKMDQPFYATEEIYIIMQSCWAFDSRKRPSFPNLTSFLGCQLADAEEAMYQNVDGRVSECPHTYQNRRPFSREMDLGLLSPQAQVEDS

[6] = target: Vascular endothelial growth factor receptor 3 (Homo sapiens) (UniProt P35916); conditions: at 0.1 µM
Sequence of Vascular endothelial growth factor receptor 3 (Homo sapiens) (P35916 whole entry): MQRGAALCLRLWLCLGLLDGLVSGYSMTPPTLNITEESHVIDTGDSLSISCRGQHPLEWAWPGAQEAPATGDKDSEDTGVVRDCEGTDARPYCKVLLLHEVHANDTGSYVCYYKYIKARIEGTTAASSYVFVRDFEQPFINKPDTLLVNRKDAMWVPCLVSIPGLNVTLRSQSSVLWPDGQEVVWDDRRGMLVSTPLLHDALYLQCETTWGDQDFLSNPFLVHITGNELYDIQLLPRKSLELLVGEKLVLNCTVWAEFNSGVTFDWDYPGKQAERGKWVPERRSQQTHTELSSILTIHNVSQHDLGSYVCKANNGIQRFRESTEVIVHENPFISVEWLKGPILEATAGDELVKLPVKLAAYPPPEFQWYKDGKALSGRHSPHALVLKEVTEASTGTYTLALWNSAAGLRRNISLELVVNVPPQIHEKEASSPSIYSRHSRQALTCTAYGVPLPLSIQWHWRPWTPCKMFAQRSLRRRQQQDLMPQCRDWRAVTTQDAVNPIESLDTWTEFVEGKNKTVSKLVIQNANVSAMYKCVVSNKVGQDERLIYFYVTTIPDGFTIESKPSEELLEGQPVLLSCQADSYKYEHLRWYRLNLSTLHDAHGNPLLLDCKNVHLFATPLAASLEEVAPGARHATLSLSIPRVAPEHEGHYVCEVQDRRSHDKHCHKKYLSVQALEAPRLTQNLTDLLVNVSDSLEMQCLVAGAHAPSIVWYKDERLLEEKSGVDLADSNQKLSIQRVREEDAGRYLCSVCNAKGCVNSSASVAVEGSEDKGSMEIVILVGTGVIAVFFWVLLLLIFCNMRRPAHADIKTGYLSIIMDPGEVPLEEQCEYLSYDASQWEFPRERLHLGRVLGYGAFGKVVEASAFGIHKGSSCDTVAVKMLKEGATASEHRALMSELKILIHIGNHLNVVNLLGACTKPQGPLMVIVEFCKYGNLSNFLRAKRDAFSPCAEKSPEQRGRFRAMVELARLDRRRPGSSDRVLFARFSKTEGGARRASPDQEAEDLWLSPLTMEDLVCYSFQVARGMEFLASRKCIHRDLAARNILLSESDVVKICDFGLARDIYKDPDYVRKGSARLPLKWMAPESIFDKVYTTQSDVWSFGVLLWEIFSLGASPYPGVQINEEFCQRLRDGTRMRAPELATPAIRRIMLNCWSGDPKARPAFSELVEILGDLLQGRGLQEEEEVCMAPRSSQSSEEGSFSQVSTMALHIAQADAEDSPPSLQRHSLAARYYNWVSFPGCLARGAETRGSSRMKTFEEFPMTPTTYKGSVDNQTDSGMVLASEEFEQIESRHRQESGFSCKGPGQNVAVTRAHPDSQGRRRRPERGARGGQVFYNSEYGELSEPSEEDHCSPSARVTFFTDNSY

[7] = target: Vascular endothelial growth factor receptor 3 (Homo sapiens) (UniProt P35916); conditions: at 1 µM
[8] = target: Macrophage colony-stimulating factor 1 receptor (Homo sapiens) (UniProt P07333); conditions: at 0.1 µM
Sequence of Macrophage colony-stimulating factor 1 receptor (Homo sapiens) (P07333 whole entry): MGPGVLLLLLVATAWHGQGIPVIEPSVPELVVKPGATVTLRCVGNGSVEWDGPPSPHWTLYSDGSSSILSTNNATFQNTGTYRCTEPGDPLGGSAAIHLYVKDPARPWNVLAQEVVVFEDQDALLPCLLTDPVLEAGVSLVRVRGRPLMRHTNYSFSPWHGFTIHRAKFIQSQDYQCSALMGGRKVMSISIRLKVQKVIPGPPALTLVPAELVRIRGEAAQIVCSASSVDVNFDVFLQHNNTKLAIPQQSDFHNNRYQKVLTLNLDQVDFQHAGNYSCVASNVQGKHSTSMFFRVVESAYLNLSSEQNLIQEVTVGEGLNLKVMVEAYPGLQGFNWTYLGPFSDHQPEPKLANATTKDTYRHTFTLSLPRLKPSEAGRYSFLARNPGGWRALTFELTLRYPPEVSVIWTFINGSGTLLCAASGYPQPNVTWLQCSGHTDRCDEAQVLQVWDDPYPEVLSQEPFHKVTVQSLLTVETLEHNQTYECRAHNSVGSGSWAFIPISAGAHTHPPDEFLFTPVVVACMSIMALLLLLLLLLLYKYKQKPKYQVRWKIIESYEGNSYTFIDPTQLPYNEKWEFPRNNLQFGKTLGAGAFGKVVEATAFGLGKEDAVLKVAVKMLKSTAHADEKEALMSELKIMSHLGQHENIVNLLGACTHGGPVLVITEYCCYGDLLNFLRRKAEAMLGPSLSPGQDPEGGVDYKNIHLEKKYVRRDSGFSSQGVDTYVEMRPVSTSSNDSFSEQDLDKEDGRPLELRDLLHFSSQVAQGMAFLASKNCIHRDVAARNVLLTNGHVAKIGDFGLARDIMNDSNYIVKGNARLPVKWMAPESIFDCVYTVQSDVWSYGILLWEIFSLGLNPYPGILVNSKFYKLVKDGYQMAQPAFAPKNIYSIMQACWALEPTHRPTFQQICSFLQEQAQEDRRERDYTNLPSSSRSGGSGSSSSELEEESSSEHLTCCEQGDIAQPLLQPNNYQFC

[9] = target: Macrophage colony-stimulating factor 1 receptor (Homo sapiens) (UniProt P07333); conditions: at 1 µM
[10] = target: Tyrosine-protein kinase Fyn (Homo sapiens) (UniProt P06241); conditions: at 0.1 µM
Sequence of Tyrosine-protein kinase Fyn (Homo sapiens) (P06241 2-537 limits assumed): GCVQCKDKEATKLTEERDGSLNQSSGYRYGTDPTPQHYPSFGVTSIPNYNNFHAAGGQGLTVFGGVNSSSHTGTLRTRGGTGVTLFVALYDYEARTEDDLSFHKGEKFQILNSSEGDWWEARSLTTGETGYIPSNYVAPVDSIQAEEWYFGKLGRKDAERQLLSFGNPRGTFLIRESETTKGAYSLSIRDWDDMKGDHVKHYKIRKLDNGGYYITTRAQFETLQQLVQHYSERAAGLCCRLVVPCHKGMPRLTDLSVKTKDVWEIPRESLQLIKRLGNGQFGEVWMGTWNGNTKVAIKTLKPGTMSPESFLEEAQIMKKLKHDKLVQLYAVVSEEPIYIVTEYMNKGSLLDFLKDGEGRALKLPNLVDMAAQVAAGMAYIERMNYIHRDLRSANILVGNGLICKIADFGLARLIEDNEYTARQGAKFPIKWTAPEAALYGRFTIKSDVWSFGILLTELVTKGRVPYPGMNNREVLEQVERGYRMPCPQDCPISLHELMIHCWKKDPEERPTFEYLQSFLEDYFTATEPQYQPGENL

SMILES	inhibition [1]	inhibition [2]	inhibition [3]	inhibition [4]	inhibition [5]	inhibition [6]	inhibition [7]	inhibition [8]	inhibition [9]	inhibition [10]
Nc1nonc1-c1nc2cnccc2n1C1CC1	1.51% and 3.66%	3.84% and 2.82%	5.97% and 4.56%	5.61% and 5.02%	7.78% and 5.95%	5.27% and -4.56%	21.9% and 17.5%	3.87% and 1.25%	10.1% and 8.4%	1.35% and -1.92%
CS(=O)(=O)Nc1ccc(-c2cc(-c3ccccc3)cc(C(N)=O)c2N)cc1	1.82%	0.78%	3.05%	3.79%	-1.74%	11.7%	14.7%	1.42%	9.05%	1.39%
Nc1nccc(-c2c(-c3ccc(F)cc3)ncn2C2CCNCC2)n1	3.57% and -1.29%	-0.73% and -0.83%	0.68% and 2.5%	-4.46% and 0.75%	4.31% and -2.1%	0.55% and 1.51%	-0.68% and 1.04%	-0.4% and 1.93%	0.46% and 3.61%	-0.69% and 0.67%
CS(=O)(=O)CCNCc1ccc(-c2ccc3ncnc(Nc4ccc(OCc5cccc(C(F)(F)F)c5)cc4)c3c2)o1	2.96%	5.06%	6.5%	7.15%	1.14%	8.65%	15.4%	3.92%	9.05%	2.75%
Nc1ncnc2occ(-c3ccc(NC(=O)Nc4cc(C(F)(F)F)ccc4F)cc3)c12	4.68% and 3.35%	2.14% and -0.72%	1.27% and 0.12%	1.69% and 5.46%	35.4% and 26.1%	44.8% and 23.6%	97.2% and 75.5%	91.2% and 83.5%	96.1% and 81.2%	2.34% and 3.05%
CS(=O)(=O)CCNCc1ccoc1-c1ccc2ncnc(Nc3ccc(OCc4ccccc4)cc3)c2c1	1.8%	2.42%	3.33%	3.38%	2.16%	2.25%	2.83%	-0.38%	6.09%	1.81%
O=C(O[C@H]1CN[C@H](C#Cc2cc3ncnc(Nc4ccc5c(cnn5Cc5ccccc5)c4)c3s2)C1)N1CCOCC1	-0.45%	-1.27%	1.79%	5.51%	2.81%	1.1%	1.5%	-6.02%	4.04%	1.79%
CCCNc1cccc(-n2ncc3c(N/N=C/c4ccncc4)ncnc32)c1	0.45%	-0.12%	0.93%	4%	31.9%	11.3%	40.7%	3.81%	17.6%	8.6%
